The record followed here is PubChem BioAssay.

The nature of experiment [1]: inhibitors of TNFa-induced NFkB p65 translocation, primary screen, imaging, HUVEC, MLSMR starter and 10KST1 sets (AID 438;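 active = inhibition above 20% together with a positive visual image hit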;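 also: compound added about 3h40 before a 20 min TNFalpha stimulation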;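 as to inhibition: signal is the nuclear over cytoplasmic p65 intensity ratio per well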). The settings on record: HUVEC TNFa-induced p65 nuclear translocation; cell count: measured here: nuclei count (cytotoxicity indicator), at 2.08 µM; inhibition: at 2 µM, stronger effect = higher value, 0% TNFa-plus-vehicle, 100% no-TNFa wells.
The nature of experiment [2]: reduction of polyQ htt aggregates in cells – imaging, exon1htt(103Q)mCFP cells, high-content imaging, primary screen (AID 483;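 active = visual image review flags a hit and inhibition of aggregation exceeds 20%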;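 also: compound exposure lasted 3 days before fixation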;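 as to nuclei count: percent of the per-plate median nuclei count of sample wells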). The settings on record: exon1htt(103Q)mCFP cell line, aggregate imaging, at 2 µM; inhibition of aggregation: stronger effect = higher value; nuclei count: measured here: cell count, toxicity.
Experiment [3] can be described thus: endothelial E-selectin expression blockers – imaging, HUVEC, immunofluorescence, MLSMR starter and 10KST1 sets, primary screen (AID 487;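 active = visually confirmed hit in the image check and inhibition above 20%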;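 as to inhibition: signal is fraction of cell area covered by stained E-selectin grains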;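 as to nuclei count: 100% = median nuclei count of all wells on the same plate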). To be noted: HUVEC TNFalpha-induced E-selectin immunofluorescence imaging, at 2 µM; inhibition: stronger effect = higher value; nuclei count: measured here: cell number, toxicity.
The nature of experiment [4]: Primary imaging screen for DUSP6 inhibitors that restore phospho-Erk in transfected HeLa cells, chemical complementation (AID 609;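 active = compounds giving at least 50% inhibition in the cell-based MKP-3 phosphatase rescue imaging test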;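 as to inhibition: phospho-Erk level distribution per well compared with pooled transfected vehicle control wells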). To be noted: HeLa MKP-3 transfected, phospho-Erk imaging KS statistic, at 10 µM, cells stimulated with TPA for 15 min.
Experiment [5] has as its target Dual specificity protein phosphatase 6 (Homo sapiens) (UniProt Q16828). The description is as above. To be noted: HeLa MKP-3 transfected, phospho-Erk imaging KS statistic; at 10 µM; stronger effect = higher value; cells stimulated with TPA for 15 min.
Experiment [6] has as its target Voltage-gated potassium channel subunit beta-2 (Rattus norvegicus) (UniProt P62483). Briefly: inhibitors of rat Kvbeta2 reductase activity – biochemical, NADPH fluorescence, primary screen (AID 622;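 active = fluorescence slope higher than the sample average by over 3 SD, cut at about -0.22 in these data, passing the limit was not always enough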;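 also: slope of raw intensity against log time taken from 70 to 1610 s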). To be noted: recombinant KvBeta, 4-cyanobenzaldehyde reduction, at 10 µM, stronger effect = higher value.
For experiment [7] the target is unchanged. Briefly: enhancers of rat Kvbeta2 NADPH turnover – biochemical, NADPH fluorescence, primary screen (AID 623;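 active = NADPH fluorescence slope more negative than the mean of all samples by about 3 SD, 99.7% confidence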;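 also: fluorescence intensity change per second fitted from 20 to 320 s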). The settings on record: Recombinant KvBeta, NADPH fluorescence decrease slope, 10 min; at 10 µM; stronger effect = lower value.
Experiment [8] addresses Alpha-2C adrenergic receptor (Homo sapiens) (UniProt P18825). Briefly: compounds altering alpha2C-coupled GIRK flux – cell-based, HEK293 alpha2C/GIRK1/2, thallium flux, primary screen (AID 624;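 active = fluorescence slope after compound addition differing from the mean of all screened samples at 99.7% confidence, in either direction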;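 also: slope of fluorescence ratio to pre-addition baseline per second over 15 to 24 s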). To be noted: thallium flux BTC fluorescence, at 10 µM, actives lie on both sides.
Experiment [9] can be described thus: inhibitors of larval lipid processing in zebrafish, primary screen, whole organism, PED6 fluorescence, gall bladder and intestine (AID 686;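 active = a full or partial loss of lipid-probe fluorescence in the fish gall bladder, intestine or both, judged by eye; inactive = no fluorescence loss, or compound toxic to the fish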;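 also: larvae 5 to 7 days old with five fish per well; signal comes from phospholipase A2 cleavage of quenched PED6 carried via bile; overnight exposure to compound and PED6 before scoring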). To be noted: Zebrafish larvae PED6 lipid processing, fluorescence scoring; screened at 20 µM (by protocol).
The nature of experiment [10]: loss of swimming-algae plug formation – whole organism, Chlamydomonas reinhardtii, WT vs cilia-less mutant, absorbance, 96-well, primary screen (AID 463189).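 Also: 0% = wild type cc124 cells in DMSO and 100% = ciliumless bld1 mutant cells.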 To be noted: Chlamydomonas reinhardtii gravitaxis, OD600 absorbance, 2 days; at 10 µM; stronger effect = higher value.
A short description of experiment [11]: blockers of RIG-like receptor reporter activation – cell-based, Sendai virus stimulus, luciferase, 10K MLSCN set, TLR/RLR signaling modifier project, primary screen (AID 602276;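 active = inhibition at or above 50% at 10 µM; inactive = inhibition below 50%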;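 also: firefly luciferase from ISG56 promoter only with Renilla not read in this screen; 0% = Sendai virus plus DMSO and 100% = medium plus DMSO without virus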). To be noted: HEK293 RL24 IRF3 luciferase reporter, at 10 µM, stronger effect = higher value. In general terms: In a reporter assay the amount or activity of a reporter protein is the signal.
Experiment [12] is described as follows: TLR3 IRF3 reporter activation blockers – cell-based, poly I:C stimulus, luciferase, 10K MLSCN set, primary screen (AID 602277;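 active = inhibition of the reporter signal at or above 50%; inactive = inhibition below 50%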). To be noted: HEK293-TLR3 RL24 IRF3 luciferase reporter, at 10 µM, stronger effect = higher value.
The mark [13] stands for this setting: measured here: cell density z-score.
Where [14] appears, read: measured here: nuclear c-Myc green intensity z-score.
Where [15] appears, read: measured here: nuclear pErk red intensity z-score, stronger effect = higher value.

Several values for one entry are separate records, joined by “and”; a condition that tells them apart may be missing. Identical values can stand only once. Activity calls are given as the source filed them.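 The calls were made as follows, unless noted: active = inhibition at or above 50% relative to wild type and mutant plate controls; inactive = inhibition below 50%.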

Sequence of Voltage-gated potassium channel subunit beta-2 (Rattus norvegicus) (P62483 whole entry, looked up): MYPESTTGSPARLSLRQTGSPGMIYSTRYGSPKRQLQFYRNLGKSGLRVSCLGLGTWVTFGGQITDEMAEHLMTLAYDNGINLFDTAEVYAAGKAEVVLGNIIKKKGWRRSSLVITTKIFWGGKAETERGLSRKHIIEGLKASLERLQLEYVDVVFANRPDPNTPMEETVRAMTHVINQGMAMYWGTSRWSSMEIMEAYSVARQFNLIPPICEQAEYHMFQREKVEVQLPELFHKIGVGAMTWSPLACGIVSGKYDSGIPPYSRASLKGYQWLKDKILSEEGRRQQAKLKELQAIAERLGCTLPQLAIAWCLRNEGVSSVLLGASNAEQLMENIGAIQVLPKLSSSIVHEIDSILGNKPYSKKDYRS
Sequence of Alpha-2C adrenergic receptor (Homo sapiens) (P18825 whole entry, looked up): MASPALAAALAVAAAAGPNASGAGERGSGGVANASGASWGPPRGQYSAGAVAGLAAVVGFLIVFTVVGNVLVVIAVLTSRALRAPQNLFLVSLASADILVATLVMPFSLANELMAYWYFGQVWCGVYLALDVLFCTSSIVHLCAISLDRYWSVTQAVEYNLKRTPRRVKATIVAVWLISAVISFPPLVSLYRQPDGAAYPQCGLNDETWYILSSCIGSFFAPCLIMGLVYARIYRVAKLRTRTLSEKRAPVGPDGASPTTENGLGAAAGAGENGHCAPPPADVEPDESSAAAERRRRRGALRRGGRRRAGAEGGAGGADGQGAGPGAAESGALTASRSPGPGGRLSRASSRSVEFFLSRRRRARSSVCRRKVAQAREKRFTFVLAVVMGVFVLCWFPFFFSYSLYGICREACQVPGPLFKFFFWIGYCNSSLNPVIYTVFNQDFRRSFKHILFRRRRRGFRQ
Sequence of Dual specificity protein phosphatase 6 (Homo sapiens) (Q16828 whole entry, looked up): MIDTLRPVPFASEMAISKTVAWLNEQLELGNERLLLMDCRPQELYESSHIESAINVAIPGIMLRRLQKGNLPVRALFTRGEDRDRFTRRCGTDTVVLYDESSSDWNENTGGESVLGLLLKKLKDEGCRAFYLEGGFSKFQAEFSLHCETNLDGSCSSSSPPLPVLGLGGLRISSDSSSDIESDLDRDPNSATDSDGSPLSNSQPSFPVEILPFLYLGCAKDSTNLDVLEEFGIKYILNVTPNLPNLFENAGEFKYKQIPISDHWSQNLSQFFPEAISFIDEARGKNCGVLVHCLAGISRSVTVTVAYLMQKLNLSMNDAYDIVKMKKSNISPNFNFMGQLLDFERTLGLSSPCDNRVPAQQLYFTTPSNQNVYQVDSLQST

Turning to `Cc1cc(NC(=O)C2=C(O)c3ccccc3S(=O)(=O)N2C)no1`, in experiment [1], the cell count was found to be 693. Besides, the inhibition (in general, the relative decrease from the control value, in per cent) was -7.5% (inactive) in experiment [1]; -39.3% (inactive) in [3]; 7.39% (inactive) in experiment [5]; -6.68% (inactive) in experiment [10]; 12.9% (inactive) in experiment [11]; 25.5% (inactive) in [12]. For the same molecule, in [2], the inhibition of aggregation is 9.1% (inactive). Also, the results for the nuclei count in [2] and in experiment [3] were 108% and 120%, respectively. Also, the z-score in experiment [4] (setting [13]) came out at 0.515; in experiment [4] (setting [14]), 0.415; in [4] (setting [15]), 0.569. For the same molecule, in experiment [6], the fluorescence slope was -0.538 (inactive). The NADPH fluorescence slope in experiment [7] is -2.2e-05 (inactive). The slope in experiment [8] is 0.00444 (inactive). The molecule was classed as inactive in experiment [9].

On to `CC(C)OC(=O)C(CC(=O)O)NCc1ccccc1` (stereo not given), for which, in experiment [1], the cell count was 518. Besides, the inhibition in experiment [1] was -2% (inactive); in experiment [3] it was -117% (inactive); in experiment [5] it was 1.75% (inactive); in experiment [10], -6.73% (inactive); in experiment [11] it was 14.9% (inactive); in experiment [12], 20.3% (inactive). Besides, in experiment [2], the inhibition of aggregation is 15% (inactive). The nuclei count in experiment [2] stood at 65.3%; in [3], 118%. Also, the z-score turned out to be 0.414 in experiment [4] (setting [13]), 0.989 in experiment [4] (setting [14]) and 0.212 in [4] (setting [15]). For the same molecule, in experiment [6], the fluorescence slope was -0.296 (inactive). Besides, in [7], the NADPH fluorescence slope is 2.8e-05 (inactive). Moreover, in [8], the slope was 0.00502 (inactive). Besides, the call in experiment [9] was inactive.

As to `CC(C)NCC(O)COc1ccc(CCOCC2CC2)cc1` (stereo not given), in [1], the cell count was found to be 564. Moreover, the inhibition was -5.6% (inactive) in experiment [1]; -146% (inactive) in experiment [3]; 1.48% (inactive) in [5]; 7.04% (inactive) and 48.4% (inactive) in experiment [10]; 12.5% (inactive) in [11]; 37.3% (inactive) in [12]. Further, the inhibition of aggregation in experiment [2] was 10.6% (inactive). Also, the results for the nuclei count in experiment [2] and in experiment [3] were 102% and 119%, respectively. Moreover, the z-score in experiment [4] (setting [13]) is -0.149; in experiment [4] (setting [14]), 0.261; in [4] (setting [15]) it was 0.0924. For the same molecule, the fluorescence slope in experiment [6] was -0.454 (inactive). The NADPH fluorescence slope in [7] was -2.4e-05 (inactive). The slope in experiment [8] was 0.0053 (inactive). For the same molecule, the outcome in [9] was inactive.

For `NS(=O)(=O)c1cc2c(cc1Cl)NC(CSCc1ccccc1)=NS2(=O)=O`, in experiment [1], the cell count came out at 643. Also, the inhibition was -8.9% (inactive) in experiment [1]; -78.7% (inactive) in experiment [3]; 9.37% (inactive) in [5]; 2.85% (inactive) in experiment [10]; 10.8% (inactive) in experiment [11]; 33.9% (inactive) in [12]. For the same molecule, the inhibition of aggregation in experiment [2] was 13.9% (inactive). Further, the nuclei count in experiment [2] came to 103%; in experiment [3] it was 116%. The z-score in experiment [4] (setting [13]) is -0.00243; in experiment [4] (setting [14]), -0.584; in [4] (setting [15]), -0.561. The fluorescence slope in [6] was -0.459 (inactive). The NADPH fluorescence slope in experiment [7] was -7.8e-05 (inactive). For the same molecule, the slope in experiment [8] was 0.00625 (inactive). The molecule was called inactive in experiment [9].

For the molecule `Cn1c(=O)c2c3c(sc2n2c(SCc4ccccc4)nnc12)CCCC3`, in experiment [1], the cell count stood at 550. Also, the inhibition was -5.3% (inactive) in [1]; -44% (inactive) in [3]; 4.37% (inactive) in experiment [5]; 32.4% (inactive) in experiment [10]; -3.8% (inactive) in experiment [11]; 97.9% (active) in experiment [12]. Also, the inhibition of aggregation in experiment [2] was 1.8% (inactive). Moreover, the nuclei count is 103% in experiment [2] and 99.3% in experiment [3]. The figures for the z-score in experiment [4] (setting [13]), in experiment [4] (setting [14]) and in experiment [4] (setting [15]) were -0.0166, -0.0898 and -0.287, respectively. Also, the fluorescence slope in experiment [6] is -0.371 (inactive). The NADPH fluorescence slope in [7] is -1.7e-05 (inactive). In experiment [8], the slope was 0.00552 (inactive). In experiment [9], the call was inactive.
